Assay [1] addresses Calcium/calmodulin-dependent protein kinase type II subunit alpha (Homo sapiens) (UniProt Q9UQM7). Particulars: at 1 µM.
Assay [2] has as its target Calcium/calmodulin-dependent protein kinase type II subunit delta (Homo sapiens) (UniProt Q13557). The following applies: at 0.1 µM.
The target is the same in assay [3]. The following applies: at 1 µM.
The target of assay [4] is T1, Calcium/calmodulin-dependent protein kinase type IV (Homo sapiens) (UniProt Q16566).
T1 sequence (whole entry): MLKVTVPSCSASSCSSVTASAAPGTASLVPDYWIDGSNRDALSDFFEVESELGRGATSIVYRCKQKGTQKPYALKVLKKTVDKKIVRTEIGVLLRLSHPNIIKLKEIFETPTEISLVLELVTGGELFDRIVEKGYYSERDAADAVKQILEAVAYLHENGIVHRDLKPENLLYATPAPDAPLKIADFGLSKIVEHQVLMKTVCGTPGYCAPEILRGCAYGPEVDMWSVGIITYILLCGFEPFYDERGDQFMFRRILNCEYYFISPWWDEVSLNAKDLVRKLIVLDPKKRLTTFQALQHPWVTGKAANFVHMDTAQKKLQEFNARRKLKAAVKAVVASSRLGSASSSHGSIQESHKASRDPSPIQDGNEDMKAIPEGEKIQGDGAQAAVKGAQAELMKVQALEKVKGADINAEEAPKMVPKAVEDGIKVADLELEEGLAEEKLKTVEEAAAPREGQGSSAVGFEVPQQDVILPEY
Particulars: at 0.1 µM.

Assay [5] concerns the target T1, Calcium/calmodulin-dependent protein kinase type IV (Homo sapiens). Particulars: at 1 µM.
In assay [6] the target is T2, Serine/threonine-protein kinase Chk1 (Homo sapiens) (UniProt O14757).
T2 sequence (whole entry): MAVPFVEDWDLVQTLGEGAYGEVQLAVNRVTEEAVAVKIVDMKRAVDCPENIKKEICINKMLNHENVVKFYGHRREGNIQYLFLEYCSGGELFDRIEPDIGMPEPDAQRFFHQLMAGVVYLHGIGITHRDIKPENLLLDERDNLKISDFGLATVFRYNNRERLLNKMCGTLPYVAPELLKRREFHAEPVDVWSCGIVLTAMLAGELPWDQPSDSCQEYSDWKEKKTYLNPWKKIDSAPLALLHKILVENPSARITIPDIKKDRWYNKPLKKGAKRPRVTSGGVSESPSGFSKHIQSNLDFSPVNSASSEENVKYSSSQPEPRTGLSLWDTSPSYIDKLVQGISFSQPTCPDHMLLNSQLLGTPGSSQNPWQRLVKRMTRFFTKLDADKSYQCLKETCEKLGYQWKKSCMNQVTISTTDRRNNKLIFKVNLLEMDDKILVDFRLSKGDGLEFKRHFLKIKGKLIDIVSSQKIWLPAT
Particulars: at 0.1 µM.

In assay [7] the target is T2, Serine/threonine-protein kinase Chk1 (Homo sapiens). Particulars: at 1 µM.
The target of assay [8] is Serine/threonine-protein kinase Chk2 (Homo sapiens) (UniProt O96017). The following applies: at 0.1 µM.
The target is the same in assay [9]. The following applies: at 1 µM.
Assay [10] deals with Death-associated protein kinase 1 (Homo sapiens) (UniProt P53355). Particulars: at 0.1 µM.
The target is the same in assay [11]. The following applies: at 1 µM.
In assay [12] the target is T3, Serine/threonine-protein kinase DCLK2 (Homo sapiens) (UniProt Q8N568).
T3 sequence (whole entry): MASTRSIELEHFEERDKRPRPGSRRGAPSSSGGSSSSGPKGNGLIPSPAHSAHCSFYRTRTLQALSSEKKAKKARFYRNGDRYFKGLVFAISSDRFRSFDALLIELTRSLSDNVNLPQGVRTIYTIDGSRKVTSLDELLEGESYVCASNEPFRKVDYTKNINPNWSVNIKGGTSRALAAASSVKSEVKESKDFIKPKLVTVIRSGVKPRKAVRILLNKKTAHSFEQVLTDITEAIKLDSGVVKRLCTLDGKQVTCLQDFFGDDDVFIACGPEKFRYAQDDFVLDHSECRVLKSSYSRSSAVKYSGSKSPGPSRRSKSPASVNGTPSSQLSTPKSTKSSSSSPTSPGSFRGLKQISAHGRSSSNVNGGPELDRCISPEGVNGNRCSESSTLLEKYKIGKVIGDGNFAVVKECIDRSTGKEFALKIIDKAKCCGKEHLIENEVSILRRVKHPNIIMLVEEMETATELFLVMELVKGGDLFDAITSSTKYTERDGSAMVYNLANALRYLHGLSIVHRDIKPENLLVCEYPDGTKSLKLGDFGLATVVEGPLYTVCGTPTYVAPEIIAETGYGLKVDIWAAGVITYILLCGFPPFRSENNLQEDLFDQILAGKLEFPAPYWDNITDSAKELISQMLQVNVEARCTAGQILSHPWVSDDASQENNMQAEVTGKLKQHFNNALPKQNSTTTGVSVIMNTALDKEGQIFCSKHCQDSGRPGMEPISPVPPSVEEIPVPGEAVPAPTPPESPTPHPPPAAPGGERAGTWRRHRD
Particulars: at 0.1 µM.

The target of assay [13] is T3, Serine/threonine-protein kinase DCLK2 (Homo sapiens). The following applies: at 1 µM.
Assay [14] deals with MAP kinase-activated protein kinase 2 (Homo sapiens) (UniProt P49137). The following applies: at 0.1 µM.
For assay [15] the target is unchanged. Particulars: at 1 µM.
The target in assay [16] is MAP kinase-activated protein kinase 3 (Homo sapiens) (UniProt Q16644). The following applies: at 0.1 µM.
The target is the same in assay [17]. Particulars: at 1 µM.
The target in assay [18] is Serine/threonine-protein kinase MARK1 (Homo sapiens) (UniProt Q9P0L2). Particulars: at 0.1 µM.
Assay [19] shares this target. The following applies: at 1 µM.
Assay [20] addresses MAP/microtubule affinity-regulating kinase 3 (Homo sapiens) (UniProt P27448). The following applies: at 0.1 µM.

The structures appear in SMILES notation.

Calcium/calmodulin-dependent protein kinase type II subunit delta (Homo sapiens), sequence (Q13557 whole entry): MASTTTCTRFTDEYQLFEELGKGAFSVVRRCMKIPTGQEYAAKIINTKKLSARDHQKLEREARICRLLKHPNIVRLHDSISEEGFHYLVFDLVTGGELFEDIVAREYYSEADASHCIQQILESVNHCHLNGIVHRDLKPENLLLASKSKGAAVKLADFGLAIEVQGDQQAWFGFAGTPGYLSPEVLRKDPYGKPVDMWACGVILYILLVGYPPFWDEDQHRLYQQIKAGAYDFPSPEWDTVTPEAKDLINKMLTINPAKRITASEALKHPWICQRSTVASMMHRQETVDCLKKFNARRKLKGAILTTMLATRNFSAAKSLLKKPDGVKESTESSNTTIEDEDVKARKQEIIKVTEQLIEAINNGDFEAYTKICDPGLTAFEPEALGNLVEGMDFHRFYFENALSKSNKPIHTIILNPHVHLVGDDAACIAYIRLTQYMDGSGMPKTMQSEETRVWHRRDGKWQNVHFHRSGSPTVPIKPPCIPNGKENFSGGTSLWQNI
MAP kinase-activated protein kinase 2 (Homo sapiens), sequence (P49137 whole entry, looked up): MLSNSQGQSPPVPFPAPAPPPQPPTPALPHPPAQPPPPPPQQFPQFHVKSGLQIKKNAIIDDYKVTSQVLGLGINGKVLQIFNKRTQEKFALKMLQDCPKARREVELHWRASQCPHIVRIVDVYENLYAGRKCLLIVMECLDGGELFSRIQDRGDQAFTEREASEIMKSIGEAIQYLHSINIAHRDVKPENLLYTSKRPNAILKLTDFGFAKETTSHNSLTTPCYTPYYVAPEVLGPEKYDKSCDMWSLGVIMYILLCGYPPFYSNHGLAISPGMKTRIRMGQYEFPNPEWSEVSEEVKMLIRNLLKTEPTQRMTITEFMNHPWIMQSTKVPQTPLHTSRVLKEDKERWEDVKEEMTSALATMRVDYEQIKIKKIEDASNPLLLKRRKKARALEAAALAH
Calcium/calmodulin-dependent protein kinase type II subunit alpha (Homo sapiens), sequence (Q9UQM7 whole entry): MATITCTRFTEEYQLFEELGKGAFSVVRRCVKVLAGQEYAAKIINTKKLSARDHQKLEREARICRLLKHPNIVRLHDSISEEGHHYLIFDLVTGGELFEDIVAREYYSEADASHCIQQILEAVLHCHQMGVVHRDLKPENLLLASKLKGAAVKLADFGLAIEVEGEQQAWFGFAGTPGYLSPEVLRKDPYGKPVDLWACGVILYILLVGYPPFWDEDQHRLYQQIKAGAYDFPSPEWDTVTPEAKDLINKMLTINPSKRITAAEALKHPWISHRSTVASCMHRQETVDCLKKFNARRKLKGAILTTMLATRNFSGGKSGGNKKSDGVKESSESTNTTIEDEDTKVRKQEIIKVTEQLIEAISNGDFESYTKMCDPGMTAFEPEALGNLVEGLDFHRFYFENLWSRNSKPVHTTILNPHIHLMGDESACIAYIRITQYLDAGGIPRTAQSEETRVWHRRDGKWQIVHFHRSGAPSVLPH
MAP/microtubule affinity-regulating kinase 3 (Homo sapiens), sequence (P27448 whole entry, looked up): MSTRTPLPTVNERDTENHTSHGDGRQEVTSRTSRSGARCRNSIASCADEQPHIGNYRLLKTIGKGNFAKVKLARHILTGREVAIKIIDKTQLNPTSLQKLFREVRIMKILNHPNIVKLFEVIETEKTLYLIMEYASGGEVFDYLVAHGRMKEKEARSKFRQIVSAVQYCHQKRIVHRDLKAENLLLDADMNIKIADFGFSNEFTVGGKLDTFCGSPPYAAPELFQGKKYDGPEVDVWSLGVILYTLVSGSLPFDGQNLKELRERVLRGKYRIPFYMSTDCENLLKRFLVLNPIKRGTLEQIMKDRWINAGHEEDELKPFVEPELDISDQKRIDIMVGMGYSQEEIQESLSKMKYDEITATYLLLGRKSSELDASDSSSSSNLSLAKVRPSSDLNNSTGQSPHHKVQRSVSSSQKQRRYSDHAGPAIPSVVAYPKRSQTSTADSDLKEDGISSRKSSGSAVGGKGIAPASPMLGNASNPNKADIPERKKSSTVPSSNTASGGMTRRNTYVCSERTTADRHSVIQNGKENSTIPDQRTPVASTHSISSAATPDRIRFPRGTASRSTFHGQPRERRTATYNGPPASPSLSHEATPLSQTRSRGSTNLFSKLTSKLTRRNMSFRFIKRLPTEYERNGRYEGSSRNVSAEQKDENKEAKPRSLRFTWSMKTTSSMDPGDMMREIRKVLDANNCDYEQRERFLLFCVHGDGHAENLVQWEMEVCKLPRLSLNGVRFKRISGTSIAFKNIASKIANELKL
MAP kinase-activated protein kinase 3 (Homo sapiens), sequence (Q16644 whole entry, looked up): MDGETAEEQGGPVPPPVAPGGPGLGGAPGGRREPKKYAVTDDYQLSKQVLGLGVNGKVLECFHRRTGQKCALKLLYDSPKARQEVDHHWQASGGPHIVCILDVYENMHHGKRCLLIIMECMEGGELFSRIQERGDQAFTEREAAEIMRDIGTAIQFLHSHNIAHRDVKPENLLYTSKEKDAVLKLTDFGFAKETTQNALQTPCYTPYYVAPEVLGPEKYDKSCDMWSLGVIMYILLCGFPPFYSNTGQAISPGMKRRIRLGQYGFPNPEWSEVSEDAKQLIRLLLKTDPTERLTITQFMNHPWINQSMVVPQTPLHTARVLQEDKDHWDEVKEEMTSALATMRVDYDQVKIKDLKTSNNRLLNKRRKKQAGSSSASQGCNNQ
Serine/threonine-protein kinase MARK1 (Homo sapiens), sequence (Q9P0L2 whole entry, looked up): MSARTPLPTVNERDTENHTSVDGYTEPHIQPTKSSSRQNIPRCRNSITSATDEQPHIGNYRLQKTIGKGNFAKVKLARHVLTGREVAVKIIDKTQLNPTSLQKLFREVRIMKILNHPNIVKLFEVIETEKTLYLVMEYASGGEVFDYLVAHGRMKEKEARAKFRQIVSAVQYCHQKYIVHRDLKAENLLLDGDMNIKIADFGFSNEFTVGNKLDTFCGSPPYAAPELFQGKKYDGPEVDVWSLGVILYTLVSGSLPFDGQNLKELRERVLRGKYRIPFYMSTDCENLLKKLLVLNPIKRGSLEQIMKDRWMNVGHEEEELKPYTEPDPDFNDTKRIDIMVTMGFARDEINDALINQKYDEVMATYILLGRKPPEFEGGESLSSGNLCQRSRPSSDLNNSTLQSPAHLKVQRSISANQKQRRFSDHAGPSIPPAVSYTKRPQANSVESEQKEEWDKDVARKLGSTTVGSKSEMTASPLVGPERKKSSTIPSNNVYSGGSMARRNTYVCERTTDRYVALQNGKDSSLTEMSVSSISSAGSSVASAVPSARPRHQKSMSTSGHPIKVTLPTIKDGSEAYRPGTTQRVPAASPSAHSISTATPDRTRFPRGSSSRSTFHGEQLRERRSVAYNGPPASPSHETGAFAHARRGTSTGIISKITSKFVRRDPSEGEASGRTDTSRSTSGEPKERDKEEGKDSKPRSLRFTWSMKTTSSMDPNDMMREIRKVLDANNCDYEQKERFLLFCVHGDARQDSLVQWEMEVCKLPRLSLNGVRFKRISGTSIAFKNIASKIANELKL
Serine/threonine-protein kinase Chk2 (Homo sapiens), sequence (O96017 whole entry): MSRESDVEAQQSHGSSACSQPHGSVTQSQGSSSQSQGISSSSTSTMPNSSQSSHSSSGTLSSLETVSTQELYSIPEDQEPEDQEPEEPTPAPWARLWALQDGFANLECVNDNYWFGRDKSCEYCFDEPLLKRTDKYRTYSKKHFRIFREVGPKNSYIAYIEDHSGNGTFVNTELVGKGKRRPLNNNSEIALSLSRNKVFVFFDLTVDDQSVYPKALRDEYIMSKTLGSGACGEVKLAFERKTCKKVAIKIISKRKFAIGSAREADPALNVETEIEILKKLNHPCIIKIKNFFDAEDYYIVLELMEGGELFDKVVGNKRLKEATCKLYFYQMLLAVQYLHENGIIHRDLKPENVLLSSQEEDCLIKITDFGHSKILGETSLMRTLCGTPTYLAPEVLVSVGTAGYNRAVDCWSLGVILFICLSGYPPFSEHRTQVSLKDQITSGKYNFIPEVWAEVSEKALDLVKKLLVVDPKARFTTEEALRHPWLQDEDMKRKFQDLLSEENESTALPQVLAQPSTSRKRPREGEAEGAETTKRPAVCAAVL

For the molecule `CS(=O)(=O)CCNCc1nc(-c2ccc3ncnc(Nc4ccc(OCc5cccc(C(F)(F)F)c5)cc4)c3c2)cs1`, the inhibition turned out to be 2.45% in [1]; 2.93% in [2]; 3.53% in assay [3]; 0.68% in [4]; 1.44% in assay [5]; 1.74% in assay [6]. Further, the inhibition is 5.07% in assay [7]; 1.74% in assay [8]; 5.27% in [9]; 3.32% in assay [10]; 2.59% in assay [11]; -1.01% in assay [12]. For the same molecule, the inhibition was determined as 0.18% in [13]; 0.97% in [14]; 1.7% in assay [15]; 2.23% in [16]; 2.67% in assay [17]; 1% in assay [18]. Moreover, the inhibition worked out at 1.98% in assay [19] and 0.8% in assay [20].

With `COc1cc2ncnc(Nc3ccc4c(cnn4Cc4ccccc4)c3)c2cc1OC`, the inhibition in [1] was 0.24%; in assay [2], 1.57%; in assay [3] it was 4.24%; in assay [4], -0.17%; in assay [5] it was 0.05%; in [6], 8.66%. In addition, the inhibition in assay [7] is 14.1%; in assay [8], 10.7%; in assay [9] it was 35.9%; in assay [10] it was 9.32%; in [11], 8.23%; in assay [12], -1.15%. Besides, the inhibition in [13] was 0.67%; in assay [14], 2.78%; in [15], 4.35%; in assay [16], 6.95%; in assay [17], 9.14%; in assay [18], 1.12%. The results for the inhibition in assay [19] and in assay [20] were 3.17% and 0.1%, respectively.

`NS(=O)(=O)c1cccc(Nc2cc(-c3ccc(F)cc3)n[nH]2)c1`: the inhibition in assay [1] was 3.11%; in assay [2], 2.57%; in assay [3] it was 7.84%; in [4], -1.7%; in [5] it was -3.94%; in assay [6], -1.71%. In addition, the inhibition in [7] stood at 17.6%; in assay [8], 8.44%; in assay [9], 11.9%; in assay [10], 10.4%; in assay [11], 11.9%; in assay [12] it was 0.71%. Besides, the inhibition is -0.18% in [13]; 4.39% in assay [14]; 4.71% in [15]; 9.87% in assay [16]; 9.68% in assay [17]; 3.98% in assay [18]. In addition, the inhibition in [19] was 17.5%; in assay [20] it was 5.25%.

As for `COc1cccc(-n2ncc3c(N/N=C/c4ccc(C)cc4)ncnc32)c1`, the inhibition in assay [1] is 5.56%; in [2], 4.56%; in assay [3], 12.5%; in assay [4], 1.46%; in assay [5] it was 4.68%; in assay [6] it was -5.6%. For the same molecule, the inhibition in assay [7] was -5.11%; in assay [8], -1.83%; in assay [9] it was 2.47%; in assay [10], -3.26%; in assay [11] it was -4.37%; in assay [12] it was 0.26%. The inhibition is 2.82% in assay [13]; -0.94% in assay [14]; 0.98% in assay [15]; -0.57% in [16]; -0.87% in assay [17]; 3.16% in assay [18]. For the same molecule, the results for the inhibition in [19] and in assay [20] were 6.21% and 2.69%, respectively.

For the molecule `CN(C)c1cc2c(Nc3ccc4c(cnn4Cc4ccccc4)c3)ncnc2cn1`, the inhibition is 2.41% in [1]; 2.28% in [2]; 2.7% in [3]; 1.84% in assay [4]; 0.37% in [5]; 2.49% in assay [6]. In addition, the inhibition is 5.16% in assay [7]; 3.91% in assay [8]; 17.9% in assay [9]; 2.91% in assay [10]; 4% in [11]; 0.57% in assay [12]. Further, the inhibition is -0.18% in assay [13]; 1.53% in [14]; 1.29% in assay [15]; 2.73% in assay [16]; 2.81% in assay [17]; 2.96% in assay [18]. The inhibition was 3.22% in [19] and 0.52% in assay [20].

For `c1ccc(Cc2nc3ccc(Nc4ncnc5ccccc45)cc3[nH]2)cc1`, the inhibition was 2% in assay [1]; 1.68% in assay [2]; 2.41% in assay [3]; -2.03% in assay [4]; -1.81% in assay [5]; 2.86% in assay [6]. Besides, the inhibition was 9.39% in [7]; 1.71% in [8]; 5.02% in [9]; 3.43% in assay [10]; 5.17% in assay [11]; -0.21% in assay [12]. In addition, the inhibition in [13] was determined as 1.02%; in assay [14], 1.39%; in assay [15] it was 1.85%; in assay [16] it was 3.82%; in assay [17] it was 4.05%; in [18] it was 1.85%. The inhibition in [19] was found to be 6.13%; in assay [20], 1.67%.

The values above are taken from ChEMBL document CHEMBL1961873, “Compounds: GSK PKIS; Assays: Nanosyn kinase panel” (2012).
